About 79,000 compounds went through this panel and 15% of them were active in at least one assay; those are over-represented in the sample as a whole. Unmarked numbers belong to inactive results. Activity calls are given as the source filed them. No stated cut-off is given here; in the data, active means growth inhibition above about 70%; inactive means the rest.
Legend:
[1] = NCI Yeast Anticancer Drug Screen. Data for the rad52 strain (AID 147);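 further: 0% = growth of vehicle-treated control cultures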; details: S. cerevisiae rad52 mutant growth inhibition, stronger effect = higher value
Method in brief: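 Compounds are applied to a genetically defined yeast strain lacking normal DNA damage repair, and inhibition of growth is expressed relative to cultures given vehicle only.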

[2] = NCI Yeast Anticancer Drug Screen. Data for the wt1 strain (AID 149);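 further: 0% = growth of vehicle-treated wt1 cultures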; details: S. cerevisiae wt1 strain (SPY 50644) growth inhibition, stronger effect = higher value
Method in brief: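 Each compound is tested on wt1 yeast and the loss of growth versus vehicle gives the inhibition value.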

[3] = NCI Yeast Anticancer Drug Screen. Data for the rad50EPP+ strain (AID 151);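 further: 0% = growth of vehicle-treated control cultures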; details: S. cerevisiae rad50 mutant strain, stronger effect = higher value
Method in brief: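 Compounds were applied to the rad50EPP+ yeast strain, which bears a defined DNA repair alteration, and growth inhibition was determined relative to vehicle-treated cultures.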

[4] = NCI Yeast Anticancer Drug Screen. Data for the rad50 strain (AID 155);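 further: 0% = growth of vehicle-only cultures of the same strain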; details: S. cerevisiae rad50 strain growth inhibition, stronger effect = higher value
Method in brief: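 Vehicle-treated cultures provide the reference for the growth inhibition reported for compound-exposed, repair-deficient yeast.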

[5] = NCI Yeast Anticancer Drug Screen. Data for the rad14 strain (AID 159);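 further: 0% = growth of vehicle-treated control cultures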; details: S. cerevisiae rad14 strain growth inhibition, stronger effect = higher value
Method in brief: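 Inhibition of growth is reported for a repair-deficient yeast mutant following compound treatment, calculated relative to cultures that received vehicle.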

[6] = NCI Yeast Anticancer Drug Screen. Data for the sgs1 mgt1 strain (AID 161);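 further: 0% = growth of cultures given vehicle only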; details: S. cerevisiae sgs1 mgt1 strain, stronger effect = higher value
Method in brief: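 Read-out: growth inhibition vs vehicle controls. Cells: mutant yeast strain deficient in DNA damage repair.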

[7] = NCI Yeast Anticancer Drug Screen. Data for the CLN2oe strain (AID 163);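 further: 0% = growth of vehicle-only control cultures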; details: S. cerevisiae CLN2oe strain, stronger effect = higher value
Method in brief: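 Growth of a genetically modified yeast strain is measured after compound exposure and compared with cultures given vehicle alone.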

[8] = NCI Yeast Anticancer Drug Screen. Data for the cln2 rad14 strain (AID 165);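 further: 0% = growth equal to vehicle treated cultures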; details: S. cerevisiae cln2 rad14 strain, stronger effect = higher value
Method in brief: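 Compounds are applied to the cln2 rad14 yeast strain, and growth is then compared with that of vehicle-treated cultures to give inhibition.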

[9] = NCI Yeast Anticancer Drug Screen. Data for the bub3 strain (AID 167); details: S. cerevisiae bub3 mutant strain, stronger effect = higher value
Method in brief: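 Mutant yeast screening strain plus compound; vehicle-treated cultures serve as the 0% inhibition reference.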

[10] = NCI Yeast Anticancer Drug Screen. Data for the wt2 strain (AID 169); details: S. cerevisiae wt2 strain growth inhibition, stronger effect = higher value
Method in brief: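 This strain belongs to a panel of yeast strains with defined genetic alterations in DNA damage repair or cell cycle control. Compounds are applied, and growth inhibition is measured against vehicle-treated cultures.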

[11] = NCI Yeast Anticancer Drug Screen. Data for the sgs1 strain (AID 173);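 further: 0% = growth of vehicle-only control cultures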; details: S. cerevisiae sgs1 mutant, stronger effect = higher value
Method in brief: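 Growth of a yeast strain bearing a defined genetic alteration is measured after compound treatment. Inhibition is expressed relative to vehicle-only controls.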

[12] = NCI Yeast Anticancer Drug Screen. Data for the mlh1 rad18 strain (AID 175); details: S. cerevisiae mlh1 rad18 strain growth inhibition, stronger effect = higher value
Method in brief: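 Read-out is yeast growth inhibition, calculated against vehicle-only controls. The compound was applied to a strain engineered with DNA damage repair alterations.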

[13] = NCI Yeast Anticancer Drug Screen. Data for the rad18 strain (AID 177); details: S. cerevisiae rad18 mutant growth inhibition, stronger effect = higher value
Method in brief: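 Growth of the mutant yeast strain after compound exposure, normalised to vehicle-only cultures.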

[14] = NCI Yeast Anticancer Drug Screen. Data for the mec2-1 strain (AID 157); details: S. cerevisiae mec2-1 strain, stronger effect = higher value
Method in brief: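 Strain: mec2-1 (DNA repair/cell cycle alteration). Compound exposure, then growth measured; inhibition expressed relative to vehicle.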

[15] = NCI Yeast Anticancer Drug Screen. Data for the mlh1 strain (AID 171);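 further: 0% = growth of vehicle-treated control cultures of the same strain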; details: S. cerevisiae mlh1 strain growth inhibition, stronger effect = higher value
Method in brief: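 Growth of the mutant yeast strain after compound exposure, expressed as inhibition relative to vehicle-only controls.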

[16] = at 5.0 µM (retest, dose inferred, filed as 0.5)
[17] = at 50.0 µM (retest, dose inferred, filed as 5.0)

CC[N+]1(C)CCC(O)(c2ccc(OC)cc2)C(C(=O)c2ccc(OC)cc2)C1 (stereo not drawn)
growth inhibition ([1]; at 1.2 µM): -10%
growth inhibition ([1]; at 3.7 µM): -13%
growth inhibition ([1]; at 11.0 µM): -22%
growth inhibition ([1]; at 33.0 µM): -19%
growth inhibition ([1]; at 100.0 µM): -20%
growth inhibition ([2]; at 1.2 µM): -69%
growth inhibition ([2]; at 3.7 µM): -76%
growth inhibition ([2]; at 11.0 µM): -72%
growth inhibition ([2]; at 33.0 µM): -62%
growth inhibition ([2]; at 100.0 µM): -58%
growth inhibition ([3]; at 1.2 µM): -32%
growth inhibition ([3]; at 3.7 µM): -32%
growth inhibition ([3]; at 11.0 µM): -38%
growth inhibition ([3]; at 33.0 µM): -35%
growth inhibition ([3]; at 100.0 µM): -23%
growth inhibition ([4]; at 1.2 µM): -24%
growth inhibition ([4]; at 3.7 µM): -19%
growth inhibition [4, 16]: 24%
growth inhibition ([4]; at 11.0 µM): -37%
growth inhibition ([4]; at 33.0 µM): -21%
growth inhibition [4, 17]: 28%
growth inhibition ([4]; at 50.0 µM): -1.2%
growth inhibition ([4]; at 100.0 µM): -30%
growth inhibition ([5]; at 1.2 µM): 6%
growth inhibition ([5]; at 3.7 µM): 0%
growth inhibition ([5]; at 11.0 µM): -33%
growth inhibition ([5]; at 33.0 µM): -3%
growth inhibition ([5]; at 100.0 µM): -27%
growth inhibition [6, 16]: 87% (active)
growth inhibition [6, 17]: 95% (active)
growth inhibition ([6]; at 50.0 µM): -4.7%
growth inhibition ([7]; at 1.2 µM): -13%
growth inhibition ([7]; at 3.7 µM): -3%
growth inhibition ([7]; at 11.0 µM): -14%
growth inhibition ([7]; at 33.0 µM): -4%
growth inhibition ([7]; at 100.0 µM): -20%
growth inhibition [8, 16]: 86% (active)
growth inhibition [8, 17]: 97% (active)
growth inhibition ([8]; at 50.0 µM): 20.1%
growth inhibition ([9]; at 1.2 µM): -49%
growth inhibition ([9]; at 3.7 µM): -42%
growth inhibition [9, 16]: 35%
growth inhibition ([9]; at 11.0 µM): -61%
growth inhibition ([9]; at 33.0 µM): -52%
growth inhibition [9, 17]: 91% (active)
growth inhibition ([9]; at 50.0 µM): 8.55%
growth inhibition ([9]; at 100.0 µM): -68%
growth inhibition ([10]; at 1.2 µM): -21%
growth inhibition ([10]; at 3.7 µM): -15%
growth inhibition ([10]; at 11.0 µM): -14%
growth inhibition ([10]; at 33.0 µM): -16%
growth inhibition ([10]; at 100.0 µM): -22%
growth inhibition ([11]; at 1.2 µM): -10%
growth inhibition ([11]; at 3.7 µM): -37%
growth inhibition ([11]; at 11.0 µM): -49%
growth inhibition ([11]; at 33.0 µM): -44%
growth inhibition ([11]; at 100.0 µM): -50%
growth inhibition [12, 16]: 25%
growth inhibition [12, 17]: 29%
growth inhibition ([12]; at 50.0 µM): 6.75%
growth inhibition ([13]; at 1.2 µM): -7%
growth inhibition ([13]; at 3.7 µM): -17%
growth inhibition ([13]; at 11.0 µM): -13%
growth inhibition ([13]; at 33.0 µM): -23%
growth inhibition ([13]; at 100.0 µM): -23%

COc1ccc(NC(=O)CC2SC(=Nc3ccccc3C)NC2=O)c([N+](=O)[O-])c1 (stereo not drawn)
growth inhibition ([1]; at 1.2 µM): 0%
growth inhibition ([1]; at 3.7 µM): -2%
growth inhibition ([1]; at 11.0 µM): 2%
growth inhibition ([1]; at 33.0 µM): 13%
growth inhibition ([1]; at 100.0 µM): 75% (active)
growth inhibition ([2]; at 1.2 µM): -1%
growth inhibition ([2]; at 3.7 µM): -1%
growth inhibition ([2]; at 11.0 µM): 1%
growth inhibition ([2]; at 33.0 µM): 10%
growth inhibition ([2]; at 100.0 µM): 36%
growth inhibition ([3]; at 1.2 µM): -2%
growth inhibition ([3]; at 3.7 µM): -2%
growth inhibition ([3]; at 11.0 µM): 1%
growth inhibition ([3]; at 33.0 µM): 28%
growth inhibition ([3]; at 100.0 µM): 80% (active)
growth inhibition ([4]; at 1.2 µM): 1%
growth inhibition ([4]; at 3.7 µM): -44%
growth inhibition [4, 16]: 0%
growth inhibition ([4]; at 11.0 µM): 26%
growth inhibition ([4]; at 33.0 µM): 18%
growth inhibition [4, 17]: 69%
growth inhibition ([4]; at 50.0 µM): 56.7%
growth inhibition ([4]; at 100.0 µM): 98% (active)
growth inhibition ([14]; at 1.2 µM): 1%
growth inhibition ([14]; at 3.7 µM): 1%
growth inhibition [14, 16]: -17%
growth inhibition ([14]; at 11.0 µM): 4%
growth inhibition ([14]; at 33.0 µM): 15%
growth inhibition [14, 17]: 66%
growth inhibition ([14]; at 50.0 µM): 72.2% (active)
growth inhibition ([14]; at 100.0 µM): 97% (active)
growth inhibition ([5]; at 1.2 µM): -2%
growth inhibition ([5]; at 3.7 µM): -2%
growth inhibition ([5]; at 11.0 µM): 1%
growth inhibition ([5]; at 33.0 µM): 10%
growth inhibition ([5]; at 100.0 µM): 97% (active)
growth inhibition [6, 16]: 2%
growth inhibition [6, 17]: 74% (active)
growth inhibition ([6]; at 50.0 µM): 72.9% (active)
growth inhibition ([7]; at 1.2 µM): 0%
growth inhibition ([7]; at 3.7 µM): -4%
growth inhibition ([7]; at 11.0 µM): 0%
growth inhibition ([7]; at 33.0 µM): -6%
growth inhibition ([7]; at 100.0 µM): 16%
growth inhibition [8, 16]: -2%
growth inhibition [8, 17]: 22%
growth inhibition ([8]; at 50.0 µM): 32.2%
growth inhibition ([9]; at 1.2 µM): 2%
growth inhibition ([9]; at 3.7 µM): -1%
growth inhibition [9, 16]: -8%
growth inhibition ([9]; at 11.0 µM): -5%
growth inhibition ([9]; at 33.0 µM): 6%
growth inhibition [9, 17]: 71% (active)
growth inhibition ([9]; at 50.0 µM): 34.7%
growth inhibition ([9]; at 100.0 µM): 97% (active)
growth inhibition ([15]; at 1.2 µM): 0%
growth inhibition ([15]; at 3.7 µM): -1%
growth inhibition ([15]; at 11.0 µM): 0%
growth inhibition ([15]; at 33.0 µM): 11%
growth inhibition ([15]; at 100.0 µM): 99% (active)
growth inhibition ([11]; at 1.2 µM): -2%
growth inhibition ([11]; at 3.7 µM): 1%
growth inhibition ([11]; at 11.0 µM): 9%
growth inhibition ([11]; at 33.0 µM): 37%
growth inhibition ([11]; at 100.0 µM): 99% (active)
growth inhibition [12, 16]: -1%
growth inhibition [12, 17]: 53%
growth inhibition ([12]; at 50.0 µM): 74% (active)
growth inhibition ([13]; at 1.2 µM): -1%
growth inhibition ([13]; at 3.7 µM): 4%
growth inhibition ([13]; at 11.0 µM): 6%
growth inhibition ([13]; at 33.0 µM): 41%
growth inhibition ([13]; at 100.0 µM): 98% (active)
